Reference: PubChem BioAssay (NCATS)
Records with an inconclusive call do not appear. Calls of active or inactive are those of the source. The call rests on the fitted dose curve; in most records, active means well fitted inhibition curve with a large enough effect; inconclusive means small, poorly fitted or top-dose-only effect; inactive means no such curve, though single readings can be large or run the other way.

molecular target: Cytochrome P450 3A7 (Homo sapiens) (UniProt P24462); assay: Cytochrome P450 family 3 subfamily A member 7 (CYP3A7) small molecule antagonists: luciferase biochemical qHTS assay (AID 1963596); settings: P450-Glo CYP3A7 enzyme luminescence, 1 h; series mostly up to 57.4 µM; activity change, negative = inhibition: at the top concentration; further: nearly all actives have a fitted effect of over 40% in size
Sequence (P24462 whole entry, looked up): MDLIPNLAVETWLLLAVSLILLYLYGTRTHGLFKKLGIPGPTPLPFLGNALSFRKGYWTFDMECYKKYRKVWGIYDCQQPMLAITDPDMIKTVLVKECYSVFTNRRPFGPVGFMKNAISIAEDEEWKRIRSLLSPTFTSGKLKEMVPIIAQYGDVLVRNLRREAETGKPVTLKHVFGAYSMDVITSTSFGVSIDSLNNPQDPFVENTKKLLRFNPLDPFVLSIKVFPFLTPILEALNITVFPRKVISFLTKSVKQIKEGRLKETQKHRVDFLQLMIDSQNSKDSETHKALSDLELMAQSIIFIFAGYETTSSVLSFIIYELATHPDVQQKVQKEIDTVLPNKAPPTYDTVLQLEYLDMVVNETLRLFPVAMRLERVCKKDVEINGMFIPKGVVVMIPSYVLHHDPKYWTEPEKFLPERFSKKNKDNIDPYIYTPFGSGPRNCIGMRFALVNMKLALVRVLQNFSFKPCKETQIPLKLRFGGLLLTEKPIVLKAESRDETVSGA
Description: National Center for Advancing Translational Sciences [NCATS] Assay Overview: Cytochrome P450 (CYP) enzymes are membrane-bound hemeproteins that play a key role in metabolism of drugs and xenobiotics. The CYP3A subfamily is the most abundant, representing 30% of the total adult hepatic CYP content, whereas CYP3A7 is found predominantly in human fetal liver and accounts up to 50% of the total fetal hepatic CYP content. Testing the effect of chemicals on CYP isozymes is useful to minimize the adverse drug reactions and toxicities in the drug development process. Chemicals were tested for their effect on CYP enzyme activities by using P450-Glo (TM) screening systems (Promega Corporation, Madison, WI). These systems provide a luminescent method containing proluciferin substrates and are converted to luciferin products by CYP isozymes. The luciferin products formed are detected with a luciferin detection reagent, and the amount of light produced is proportional to CYP activity. P450-Glo (TM) CYP3A7 screening system (Catalog. No. V8812) was used to detect the compounds that interfere with CYP3A7 activity. The positive control compound used for CYP3A7 assay is ketoconazole (Sigma-Aldrich, St. Louis, MO).
Assay Protocol Summary: Two ul of enzyme-substrate mix was dispensed into medium binding white/solid 1536-well plates (Greiner Bio-One North America Inc., Monroe, NC) using a Flying Reagent Dispenser (FRD, Aurora Discovery, San Diego, CA). Compounds dissolved in DMSO, and positive control (ketoconazole) were transferred to the assay plates at 23 nl using a Pintool station (Wako, San Diego, CA). The assay plates were incubated at room temperature for 10 min. Then 2 ul of NADPH regeneration solution was added to each well of the assay plates using an FRD and incubated at room temperature for 1 h. The reaction was stopped by adding 4 ul of detection reagent using an FRD and after 20 min incubation at room temperature the luminescence signal was measured using a ViewLux plate reader (Perkin Elmer, Shelton, CT). Data were expressed as relative luminescence units.
On the % scale 0 is the no-effect control and ±100 the full control effect; potency means the concentration at half of the fitted maximal effect.

Row | Structure (SMILES) | activity change, negative = inhibition | Potency
1 | CCCCc1ccc(C(=O)O)nc1 | -0.905% (inactive) | –
2 | Oc1ccc(Cl)cc1 | -14.9% (inactive) | –
3 | CC(=O)[O][Hg][c]1ccccc1 | – | 977 nM (active)
4 | CCOc1cc(C=O)ccc1O | -14.2% (inactive) | –
5 | COc1cc(N2CCN(C)CC2)ccc1N | -30.7% (inactive) | –
6 | C#CC(O)(C=CCl)CC (stereo not given) | -1.73% (inactive) | –
7 | CC[N+](CC)(CC)CC | -3% (inactive) | –
8 | Clc1ccccc1N1CCNCC1 | 3.32% (inactive) | –
9 | O=C(N[C@H]1N=C(c2ccccc2F)c2cccc3c2N(CC3)C1=O)c1cc2ccccc2[nH]1 | 1.42% (inactive) | –
10 | CC(=O)C1CCOC1=O (stereo not given) | -20% (inactive) | –
11 | CCCCCCC(=O)CCCCCC/C=C/C[C@@H](O)[C@H](O)[C@@](N)(CO)C(=O)O | 2.81% [at 23.9 µM] (inactive) | –
12 | O=C(Oc1ccc([N+](=O)[O-])cc1)N1CCN(Cc2cccc(Oc3ccccc3)c2)CC1 | 1.07% (inactive) | –
13 | O=C1c2ccccc2C(=O)c2ccccc21 | 26.1% [at 23.9 µM] (inactive) | –
14 | C=CCN1CCC23c4c5ccc(O)c4O[C@H]2C(=O)CC[C@@]3(O)C1C5 (stereo not given in full) | -24.6% (inactive) | –
15 | OC(O)C(Cl)(Cl)Cl | -0.188% (inactive) | –
16 | NCCS[As](SCCN)c1ccc(Nc2nc(N)nc(N)n2)cc1 | -10.3% (inactive) | –
17 | O=c1[nH]c2ccccc2n1C1CCNCC1 | -20.7% (inactive) | –
18 | C1CCC(NC2CCCCC2)CC1 | -1.45% (inactive) | –
19 | CC(=O)NC1CCSC1=O (stereo not given) | -10.4% (inactive) | –
20 | CCCCn1cc(C(=O)c2cccc3ccccc23)c2ccccc21 | 12.7% (inactive) | –

Row | Structure (SMILES) | activity change, negative = inhibition | Potency
21 | C[C@H]1[C@@H]2Cc3ccc(O)cc3[C@@]1(C)CCN2C | -33.2% [at 288 µM] (inactive) | –
22 | O=[N+]([O-])c1cc([N+](=O)[O-])c2ccccc2c1 | 38.2% [at 115 µM] (inactive) | –
23 | CC(O)CN1CCN(CC(=O)[O-])CCN(CC(=O)[O-])CCN(CC(=O)[O-])CC1.[Gd+3] (stereo not given) | 12.6% (inactive) | –
24 | CN1C(=O)CCS(=O)(=O)C1c1ccc(Cl)cc1 (stereo not given) | -18.4% (inactive) | –
25 | CCN(C(C)=O)c1cccc(-c2ccnc3c(C#N)cnn23)c1 | 27.4% (inactive) | –
26 | C#CCN(C)[C@H](C)Cc1ccccc1 | -3.79% (inactive) | –
27 | c1ccc2c(c1)sc1ccccc12 | 21.8% (inactive) | –
28 | C[C@@H](N)[C@@H](O)c1ccccc1 | -14% (inactive) | –
29 | c1cncc(OC[C@@H]2CCN2)c1 | 1.62% (inactive) | –
30 | CCC1(CC)C(=O)C=CNC1=O | -9.6% (inactive) | –
31 | COC(=O)C(Cl)C(=O)OC | 27.7% (inactive) | –
32 | CCN(Cc1ccc(Cl)nc1)/C(=C/[N+](=O)[O-])NC | -18.3% (inactive) | –
33 | N#Cc1cn([C@@H]2O[C@H](CO)[C@H](O)[C@@H]2O)c2ncnc(N)c12 | -12.3% (inactive) | –
34 | Nc1ccccc1C(=O)O | -15% (inactive) | –
35 | O=c1n(Cl)c(=O)n(Cl)c(=O)n1Cl | 6.38% (inactive) | –
36 | CCCC(C)(COC(N)=O)COC(=O)NC(C)C (stereo not given) | -22.2% (inactive) | –
37 | CN1C(=O)[C@@H](NC(=O)c2cc3ccccc3[nH]2)N=C(c2ccccc2)c2ccccc21 | -27.6% (inactive) | –
38 | c1ccc(C2CC2)c(OCC2=NCCN2)c1 | -12.9% (inactive) | –
39 | CC(C)(O)C(Cl)(Cl)Cl | 25.7% (inactive) | –
40 | c1cc2c(c(N3CCNCC3)c1)OCCO2 | -5.6% (inactive) | –
